Source: PubChem BioAssay
Calls of active or inactive are those of the source. The rule behind the calls is not given here.

Assay: inhibition of Brca1/Bard1 split-luciferase complementation, confirmation, counter-screen for Mdm2/MdmX interaction inhibitor project, luminescence, single concentration (AID 504668)
Settings: Brca1/Bard1 bimolecular luciferase complementation counterscreen, at 8 µM, stronger effect = higher value

Q: Which inhibition does the source give for `COC(=O)[C@@]1(Cc2ccccc2)[C@H]2C(=O)N(Cc3ccccc3)C(=O)[C@H]2[C@H]2CN=C(SCc3ccccc3)N21` here?
A: 34.6% (active)

Q: Which inhibition does the source give for `Cn1nccc1C(=O)N/N=C/c1c(O)ccc2ccccc12` here?
A: 31.1% (active)

Q: With `COc1ccc([N+](=O)[O-])cc1NC(=S)NC(NC(=O)C(c1ccccc1)c1ccccc1)C(Cl)(Cl)Cl` (stereo not given) as the molecule, how does the inhibition read?
A: 29.2% (active)

Q: Which inhibition does the source give for `CCCOc1ccc(C(=O)C(CN2CCOCC2)c2ccccc2)cc1` (stereo not given) here?
A: 25.6% (active)

Q: For `CCOC(=O)c1sc(NC(=O)Nc2cccc(Cl)c2)cc1C`, which inhibition is on record?
A: 34.4% (active)

Q: Which inhibition does the source give for `Cc1cc(C(=O)CCl)c(C)n1CCc1ccc(Cl)cc1` here?
A: 30.7% (active)

Q: With `CC(C)CC(=O)NC(c1cccs1)c1ccc2cccnc2c1O` (stereo not given) as the molecule, how does the inhibition read?
A: 25.3% (active)

Q: With `O=C(N/N=C/c1ccccc1O)c1cccc(C(F)(F)F)c1` as the molecule, how does the inhibition read?
A: 35.8% (active)

Q: Which inhibition does the source give for `C=CCc1cccc(/C=N/NC(=O)CNc2ccccc2OC)c1O` here?
A: 28.3% (active)

Q: Which inhibition does the source give for `Cc1cc(C2CCCCC2)n(O)c(=O)c1` here?
A: 32.2% (active)

Q: With `Cc1nc(NC2=NCN(CCCN3CCOCC3)CN2)nc2c(C)cccc12` as the molecule, how does the inhibition read?
A: 25.4% (active)

Q: With `O=C(/C=C/c1ccc(Cl)cc1)c1ccc([N+](=O)[O-])o1` as the molecule, how does the inhibition read?
A: 31.4% (active)

Q: With `COc1ccc2cc3c(N)nn(C(=O)c4cccc([N+](=O)[O-])c4)c3nc2c1` as the molecule, how does the inhibition read?
A: 32.1% (active)

Q: Which inhibition does the source give for `CC(=O)NC(=S)Nc1ccc(NC(=S)NC(=O)/C=C/c2ccco2)cc1` here?
A: 35% (active)

Q: For `Cc1ccc(C(c2cc(Cl)c3cccnc3c2O)N2CCN(C)CC2)cc1` (stereo not given), which inhibition is on record?
A: 32.5% (active)

Q: For `COc1cc(/C=C/C(=O)c2ccc(O)cc2)ccc1OCC#N`, which inhibition is on record?
A: 35.9% (active)

Q: For `CCOC(=O)C1=C(c2ccccc2)NC(=O)NC1c1ccc(O)c(Cl)c1` (stereo not given), which inhibition is on record?
A: 30.5% (active)

Q: Which inhibition does the source give for `Cc1sc2ncn(CC(=O)NCCCC(=O)Nc3ccc(C(C)C)cc3)c(=O)c2c1C` here?
A: 29.2% (active)

Q: With `COc1ccc(Oc2ccc(/C=C/C(=O)c3cccc(OC)c3)cc2[N+](=O)[O-])cc1` as the molecule, how does the inhibition read?
A: 26.2% (active)

Q: Which inhibition does the source give for `CCCCC(=O)NC(c1ccco1)c1cc(Cl)c2cccnc2c1O` (stereo not given) here?
A: 28.6% (active)

Q: Which inhibition does the source give for `Brc1ccc2ncnc(Nc3ccc(N4CCOCC4)cc3)c2c1` here?
A: 25.5% (active)

Q: For `c1ccc(-c2noc(-c3ccc4ccccc4c3)n2)nc1`, which inhibition is on record?
A: 27% (active)

Q: For `Oc1ccc(CNc2ccc(F)cc2)c2cccnc12`, which inhibition is on record?
A: 36% (active)

Q: With `CCOc1ccc(N(C(=O)/C=C/C(=O)Nc2cc(C)on2)C(C(=O)NC2CCCC2)c2ccccc2C)cc1` (stereo not given) as the molecule, how does the inhibition read?
A: 27.4% (active)

Q: With `CC(=O)OC[C@H]1O[C@@H](n2ncc(=O)[nH]c2=O)[C@H](OC(C)=O)[C@@H]1OC(C)=O` as the molecule, how does the inhibition read?
A: 31.6% (active)

Q: With `COc1ccc(/C=C2/SC(=S)N(CCCC(=O)Nc3ccc(O)cc3)C2=O)cc1OC` as the molecule, how does the inhibition read?
A: 29.9% (active)

Q: Which inhibition does the source give for `Cc1cccc(NC(=O)[C@H](Cc2c[nH]c3ccccc23)NC(=O)[C@@H]2Cc3ccccc3CN2)c1` here?
A: 26.6% (active)

Q: With `Oc1ccccc1C1CC(c2cccs2)=NC(c2ccc(Cl)cc2)N1` (stereo not given) as the molecule, how does the inhibition read?
A: 28.5% (active)

Q: For `O=C(Nc1nc(-c2ccccc2)cs1)c1ccccc1NS(=O)(=O)c1ccc(F)cc1`, which inhibition is on record?
A: 25.5% (active)

Q: Which inhibition does the source give for `Cc1ccccc1-c1nc(CN2CCC(C(=O)NCCCN3CC(C)CC(C)C3)CC2)c(C)o1` (stereo not given) here?
A: 25.7% (active)

Q: For `O=C(CNc1ccc(F)cc1)N/N=C/c1c(O)ccc2ccccc12`, which inhibition is on record?
A: 27.9% (active)

Q: Which inhibition does the source give for `CC(=O)NC(c1cccs1)c1cc(F)c2cccnc2c1O` (stereo not given) here?
A: 30.4% (active)

Q: Which inhibition does the source give for `Clc1ccc(Cn2ncc3c(NCc4ccco4)ncnc32)c(Cl)c1` here?
A: 31.2% (active)

Q: With `CCCC(=O)NC(c1ccco1)c1cc(Cl)c2cccnc2c1O` (stereo not given) as the molecule, how does the inhibition read?
A: 23.3% (active)

Q: Which inhibition does the source give for `O=C(/C=C/c1ccc2ccccc2n1)N1CCN(S(=O)(=O)c2ccccc2F)CC1` here?
A: 25.5% (active)

Q: For `Cc1noc(-c2ccc(C(F)(F)F)cc2)c1NC(=O)Nc1ccc(Cl)cc1`, which inhibition is on record?
A: 24.2% (active)

Q: For `CCCN(CCC)CCNC(=O)C1CCN(Cc2nc(-c3ccc(Cl)cc3)oc2C)CC1`, which inhibition is on record?
A: 30.3% (active)

Q: Which inhibition does the source give for `O=C(Nc1nc(-c2ccccn2)cs1)c1cccc(S(=O)(=O)N2CCOCC2)c1` here?
A: 33.4% (active)

Q: For `CN1CCc2c(sc(NC(=O)c3ccc(S(=O)(=O)N4CCc5ccccc54)cc3)c2C(N)=O)C1`, which inhibition is on record?
A: 24.1% (active)

Q: With `CC(=O)Nc1nc(C)c(-c2csc(Nc3cccc([N+](=O)[O-])c3)n2)s1` as the molecule, how does the inhibition read?
A: 35.6% (active)
